High-throughput results: PubChem, National Center for Advancing Translational Sciences (NCATS)
WRN helicase inh: qHTS for Inhibitors of WRN Helicase | AID 651768, 2012 | WRN helicase unwinding, fluorescent forked duplex, kinetic | actives 0.46% (n = 360,000) | Potency, µM (series often up to 114 µM), hits mostly inhibitors | Bifunctional 3'-5' exonuclease/ATP-dependent helicase WRN (Homo sapiens), Q14191; further: nearly all actives have a fitted effect of over 55% in size
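WRN at 20 nM final was preincubated with compound for 15 min at room temperature; reaction started with 100 nM forked duplex oligonucleotide carrying fluorophore and quencher plus 2 mM ATP (final). Unwinding followed kinetically by red fluorescence (ex 525/em 598 nm).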
Pol eta inh-1: qHTS for Inhibitors of Polymerase Eta; DNA polymerase eta (Homo sapiens), Q9Y253; actives 1.2% (n = 390,000); Potency, µM (titrated, usually from 114 µM), actives largely listed as inhibitors; recombinant Pol eta, fluorescent DNA replication assay
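Pol eta at 10 nM preincubated with compounds 15 min at room temperature; reaction started with fluorescent substrate (50 nM final) and read kinetically at 0 and 10 min.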
POLI inh: qHTS for Inhibitors of Polymerase Iota | DNA polymerase iota (Homo sapiens), Q9UNA4 | Potency, µM (highest dose often 115 µM), usual class: inhibitors | actives 1% (n = 390,000) | Pol iota fluorescent replication assay, 10 min
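Fluorescent replication assay read twice, at 0 min and 10 min after adding 50 nM (final) substrate. Enzyme (10 nM) and compounds were first incubated 15 min at room temperature; enzyme-free buffer wells were negative controls.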
PI5P4K alpha inh: qHTS for Inhibitors of phosphatidylinositol 5-phosphate 4-kinase (PI5P4K) | actives 1.2% (n = 330,000) | PI5P4Kalpha enzyme, ADP-Glo luminescence, 60 min; active compounds read low | max response, % | AID 652105, 2013 | Phosphatidylinositol 5-phosphate 4-kinase type-2 alpha (Homo sapiens), P48426; active means max response of -50% or lower; inconclusive means between -30% and -50%; inactive means -30% or higher; further: value at the top dose of about 77 µM
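ADP-Glo luminescence end-point read after a 60 min room-temperature kinase reaction of PI5P4Kalpha plus substrate, initiated with ATP at 5 microM final. Buffer: 0.038 M HEPES pH 7.4, EGTA, 0.1% CHAPS, 5% DMSO.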
POLB inh: qHTS Assay for Inhibitors of DNA Polymerase Beta | Potency, µM (titrated, usually from 114 µM), usual class: inhibitors | Pol beta primer extension/strand displacement, fluorescence kinetic | actives 1.3% (n = 340,000) | P06746
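Homogeneous kinetic assay of primer extension and strand displacement by 10 nM Pol beta, preincubated 15 min at room temperature with compound before 50 nM substrate (final) was added. Read at 0 and 10 min; four-parameter Hill fit.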
Pol kappa inh-1: qHTS for Inhibitors of Polymerase Kappa; purified Pol kappa, fluorescent DNA synthesis assay, 10 min; DNA polymerase kappa (Homo sapiens), Q9UBT6; actives 0.53% (n = 400,000); Potency, µM (titrated, usually from 107 µM), actives largely listed as inhibitors
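Pol kappa 10 nM + cpd, 15 min RT; start w/ substrate 50 nM final; fluorescence kinetic read, 0 and 10 min. Neg ctrl: buffer, no enzyme.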
GALK confirm: Confirmation Assay for Inhibitors of Human Galactokinase (GALK); shares compounds with Pol eta inh-1; AID 2015, 2009; actives 70% (n = 150); purified GALK, Kinase-Glo ATP depletion luminescence; Potency, µM (doses to about 115 µM), hits mostly inhibitors
Redox cycling: Confirmatory Assay for Inhibitors of Human Galactokinase (GALK): Phenol-HRP redox assay counterscreen; shares compounds with Pol eta inh-1; Phenol red-HRP H2O2 redox cycling, absorbance 600 nm; Potency, µM (top dose mostly 115 µM), hits mostly inhibitors; actives 40% (n = 150); AID 2035, 2009
HEK293 viability: Secondary Assay for Inhibitors of Human Galactokinase (GALK): HEK-293 Cell Viability Assay; shares compounds with Pol eta inh-1; HEK-293 viability, ATP luminescence (CellTiter-Glo), 24/48 h; Potency, µM (highest dose often 46.1 µM), usual class: inhibitors; actives 10% (n = 170); AID 2547, 2010
Pol kappa inh-2: qHTS for Inhibitors of Polymerase Kappa: Confirmatory Assay for Cherry-picked Compounds | actives 76% (n = 920) | purified Pol-kappa, fluorescent strand-displacement substrate | shares compounds with Pol eta inh-1 | Potency, µM, actives largely listed as inhibitors | AID 720501, 2013
Pol eta inh-2: qHTS for Inhibitors of Polymerase Eta: Confirmatory Assay for Cherry-picked Compounds; shares compounds with Pol eta inh-1; Pol eta primer extension, TAMRA/BHQ fluorescence, 10 min; Potency, µM, usual class: inhibitors; actives 64% (n = 2,600); AID 720502, 2013
Of the large screens only hits and unclear results are named; the others gave an inactive call (follow-up assays come after a bar, where shown). In the library only some 2.8% were active in any assay of this set; here they are far more common. Unless noted, the call rests on the fitted dose curve; in most records, active means well fitted curve in the direction sought with a large enough effect; inconclusive means small, poorly fitted or top-dose-only effect, or another doubt; inactive means no such curve, though single readings can be large; an effect the other way counts as inactive or inconclusive.

Cc1ccc(NC(=O)c2cnc(SCC(=O)N3CCCc4ccccc43)n(C)c2=O)cc1C	none (no result: WRN helicase inh, PI5P4K alpha inh)
CC1=C(C(=O)OCC(Br)(Br)Br)C(c2ccc(Br)cc2)NC(=O)N1CCCC(=O)O (stereo unspecified)	none (no result: WRN helicase inh, Pol eta inh-1, POLI inh, PI5P4K alpha inh, Pol kappa inh-1)
O=C(COc1ccccc1)NCCSCc1ccco1	Pol eta inh-1 14.1µM, POLI inh inconclusive, POLB inh inconclusive, Pol kappa inh-1 inconclusive | Pol eta inh-2 inconclusive
O=[N+]([O-])c1ccc(Nc2nc(Cl)nc(NCCO)n2)cc1	none
O=C(O)Cc1sc(N/N=C\c2ccccc2)nc1-c1ccccc1	Pol eta inh-1 39.8µM, POLI inh inconclusive, PI5P4K alpha inh inconclusive | Pol kappa inh-2 26.7 | Pol eta inh-2 47.8
C/C(=N\Nc1cccc(C(=O)O)c1)c1ccc(Cl)s1	Pol eta inh-1 20µM, POLI inh 35µM, POLB inh 32µM, Pol kappa inh-1 71µM | Pol eta inh-2 27
O=C(/C=C/c1ccco1)Nc1ccccc1C(=O)Nc1cccc(C(=O)O)c1	WRN helicase inh inconclusive, Pol eta inh-1 17.8µM, POLI inh 20µM, Pol kappa inh-1 inconclusive | Pol kappa inh-2 23.8 | Pol eta inh-2 30.1
O=C(COC(=O)c1cnccn1)Nc1ncc(Cl)cc1Cl	WRN helicase inh inconclusive, Pol eta inh-1 22µM, POLI inh inconclusive, PI5P4K alpha inh inconclusive (no result: POLB inh) | Pol eta inh-2 inconclusive
CC(=O)c1ccc(N2CCN(c3ccc(C(N)=O)cc3[N+](=O)[O-])CC2)cc1	none
CCNc1nc(NCC)n2c(SCC(=O)Nc3ccc(NC(C)=O)cc3)nnc2n1	Pol eta inh-1 39.8µM, POLI inh inconclusive, Pol kappa inh-1 inconclusive (no result: POLB inh) | Pol eta inh-2 inconclusive
Cc1ccccc1/C=N/n1c(-c2cc(-c3ccccc3)n[nH]2)n[nH]c1=S	POLB inh inconclusive
COc1ccccc1C(=O)N/C(=C/c1ccco1)C(=O)Nc1cccc(C(=O)O)c1	WRN helicase inh inconclusive, Pol eta inh-1 20µM, POLI inh inconclusive, PI5P4K alpha inh inconclusive, POLB inh inconclusive, Pol kappa inh-1 44.7µM | Pol kappa inh-2 33.6 | Pol eta inh-2 75.7
CN(C)c1cccc(C(=O)N/N=C/c2ccccc2F)c1	none
NC(=O)N/N=C/c1ccc([N+](=O)[O-])o1	none (no result: POLB inh)
O=C1c2cccc3cccc(c23)C(=O)N1c1ccc2ncccc2c1	WRN helicase inh 79µM, Pol eta inh-1 inconclusive, POLI inh inconclusive, POLB inh 32µM, Pol kappa inh-1 inconclusive | Pol kappa inh-2 inconclusive
